Data taken from ChEMBL document CHEMBL1961873, “Compounds: GSK PKIS; Assays: Nanosyn kinase panel” (2012).

Key:
[1] = target: Serine/threonine-protein kinase pim-2 (Homo sapiens) (UniProt Q9P1W9); conditions: at 1 µM;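 further: each value is a mean of the inhibition measurements against the kinase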
[2] = target: Serine/threonine-protein kinase pim-3 (Homo sapiens) (UniProt Q86V86); conditions: at 0.1 µM
[3] = target: Serine/threonine-protein kinase pim-3 (Homo sapiens) (UniProt Q86V86); conditions: at 1 µM
[4] = target: T1, MAP kinase-activated protein kinase 5 (Homo sapiens) (UniProt Q8IW41); conditions: at 0.1 µM
T1 sequence (whole entry): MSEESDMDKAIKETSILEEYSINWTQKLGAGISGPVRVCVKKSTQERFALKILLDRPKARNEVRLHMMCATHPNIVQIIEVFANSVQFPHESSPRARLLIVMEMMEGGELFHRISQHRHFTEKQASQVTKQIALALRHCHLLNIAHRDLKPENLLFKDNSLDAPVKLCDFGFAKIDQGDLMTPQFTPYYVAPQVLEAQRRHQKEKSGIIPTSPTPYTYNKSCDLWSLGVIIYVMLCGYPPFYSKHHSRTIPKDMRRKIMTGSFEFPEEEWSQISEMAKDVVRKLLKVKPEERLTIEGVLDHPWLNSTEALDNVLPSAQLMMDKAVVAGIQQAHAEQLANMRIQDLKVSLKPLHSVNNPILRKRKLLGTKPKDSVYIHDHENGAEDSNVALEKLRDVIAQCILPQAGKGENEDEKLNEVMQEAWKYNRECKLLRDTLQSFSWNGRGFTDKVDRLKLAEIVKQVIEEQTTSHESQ

[5] = target: T1, MAP kinase-activated protein kinase 5 (Homo sapiens); conditions: at 1 µM
[6] = target: Serine/threonine-protein kinase SIK1 (Homo sapiens) (UniProt P57059); conditions: at 0.1 µM
[7] = target: Serine/threonine-protein kinase SIK1 (Homo sapiens) (UniProt P57059); conditions: at 1 µM
[8] = target: Serine/threonine-protein kinase SIK2 (Homo sapiens) (UniProt Q9H0K1); conditions: at 0.1 µM
[9] = target: Serine/threonine-protein kinase SIK2 (Homo sapiens) (UniProt Q9H0K1); conditions: at 1 µM
[10] = target: T2, Serine/threonine-protein kinase TBK1 (Homo sapiens) (UniProt Q9UHD2); conditions: at 0.1 µM
T2 sequence (whole entry): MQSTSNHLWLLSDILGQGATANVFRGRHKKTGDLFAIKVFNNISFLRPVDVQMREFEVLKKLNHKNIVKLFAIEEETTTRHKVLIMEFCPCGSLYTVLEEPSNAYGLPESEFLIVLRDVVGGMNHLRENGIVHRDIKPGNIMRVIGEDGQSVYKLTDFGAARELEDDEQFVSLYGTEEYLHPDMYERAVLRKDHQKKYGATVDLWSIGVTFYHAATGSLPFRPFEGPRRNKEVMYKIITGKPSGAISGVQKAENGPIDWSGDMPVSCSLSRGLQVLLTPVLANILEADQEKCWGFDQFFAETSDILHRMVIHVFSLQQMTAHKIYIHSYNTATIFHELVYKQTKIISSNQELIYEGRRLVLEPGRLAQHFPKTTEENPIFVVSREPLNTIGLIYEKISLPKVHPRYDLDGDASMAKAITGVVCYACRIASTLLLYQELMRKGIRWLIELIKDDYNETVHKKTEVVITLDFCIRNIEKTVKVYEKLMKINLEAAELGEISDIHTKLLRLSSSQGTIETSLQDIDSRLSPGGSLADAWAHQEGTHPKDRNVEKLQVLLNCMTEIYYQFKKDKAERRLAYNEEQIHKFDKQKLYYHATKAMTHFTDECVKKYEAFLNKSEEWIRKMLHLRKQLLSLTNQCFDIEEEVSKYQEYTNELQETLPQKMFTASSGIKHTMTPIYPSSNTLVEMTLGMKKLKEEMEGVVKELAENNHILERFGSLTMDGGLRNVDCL

[11] = target: T2, Serine/threonine-protein kinase TBK1 (Homo sapiens); conditions: at 1 µM
[12] = target: T3, Testis-specific serine/threonine-protein kinase 1 (Homo sapiens) (UniProt Q9BXA7); conditions: at 0.1 µM
T3 sequence (whole entry): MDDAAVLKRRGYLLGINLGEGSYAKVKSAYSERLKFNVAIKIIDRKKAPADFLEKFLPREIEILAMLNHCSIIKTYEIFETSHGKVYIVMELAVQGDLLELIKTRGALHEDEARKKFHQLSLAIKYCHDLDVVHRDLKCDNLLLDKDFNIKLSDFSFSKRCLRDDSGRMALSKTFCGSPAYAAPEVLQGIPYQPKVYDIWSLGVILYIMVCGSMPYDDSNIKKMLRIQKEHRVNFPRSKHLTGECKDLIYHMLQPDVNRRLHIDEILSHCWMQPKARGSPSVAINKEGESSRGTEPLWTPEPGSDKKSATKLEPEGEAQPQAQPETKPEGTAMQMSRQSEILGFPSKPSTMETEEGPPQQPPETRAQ

[13] = target: T3, Testis-specific serine/threonine-protein kinase 1 (Homo sapiens); conditions: at 1 µM
[14] = target: T4, Testis-specific serine/threonine-protein kinase 2 (Homo sapiens) (UniProt Q96PF2); conditions: at 0.1 µM
T4 sequence (whole entry): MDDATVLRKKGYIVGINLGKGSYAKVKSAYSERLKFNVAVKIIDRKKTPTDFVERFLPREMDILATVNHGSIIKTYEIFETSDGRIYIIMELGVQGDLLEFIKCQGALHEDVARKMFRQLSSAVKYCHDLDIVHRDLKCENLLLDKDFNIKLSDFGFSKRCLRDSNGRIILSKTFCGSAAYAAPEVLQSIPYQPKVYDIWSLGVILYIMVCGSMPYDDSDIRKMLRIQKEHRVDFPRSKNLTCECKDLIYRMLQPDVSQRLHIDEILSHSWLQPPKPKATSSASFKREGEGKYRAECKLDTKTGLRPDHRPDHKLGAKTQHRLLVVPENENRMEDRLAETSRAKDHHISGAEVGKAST

[15] = target: T4, Testis-specific serine/threonine-protein kinase 2 (Homo sapiens); conditions: at 1 µM
[16] = target: Casein kinase I isoform alpha (Homo sapiens) (UniProt P48729); conditions: at 0.1 µM
[17] = target: Casein kinase I isoform alpha (Homo sapiens) (UniProt P48729); conditions: at 1 µM
[18] = target: Casein kinase I isoform gamma-1 (Homo sapiens) (UniProt Q9HCP0); conditions: at 0.1 µM
[19] = target: Casein kinase I isoform gamma-1 (Homo sapiens) (UniProt Q9HCP0); conditions: at 1 µM
[20] = target: Casein kinase I isoform gamma-2 (Homo sapiens) (UniProt P78368); conditions: at 0.1 µM;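 further: values are mean inhibition figures reported as part of the GSK PKIS dataset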
Casein kinase I isoform gamma-2 (Homo sapiens), sequence (P78368 whole entry, looked up, canonical isoform): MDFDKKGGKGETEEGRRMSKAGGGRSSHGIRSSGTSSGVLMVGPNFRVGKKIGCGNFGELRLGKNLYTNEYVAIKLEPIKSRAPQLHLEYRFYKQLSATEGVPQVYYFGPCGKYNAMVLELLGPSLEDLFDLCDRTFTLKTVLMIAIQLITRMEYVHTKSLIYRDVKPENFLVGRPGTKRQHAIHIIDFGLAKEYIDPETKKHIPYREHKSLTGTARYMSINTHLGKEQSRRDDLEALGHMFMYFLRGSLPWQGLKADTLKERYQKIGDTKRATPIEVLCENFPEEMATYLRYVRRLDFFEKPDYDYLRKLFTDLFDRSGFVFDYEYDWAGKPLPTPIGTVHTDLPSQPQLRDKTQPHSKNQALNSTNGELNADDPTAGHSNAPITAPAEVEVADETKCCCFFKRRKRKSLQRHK

Serine/threonine-protein kinase SIK1 (Homo sapiens), sequence (P57059 whole entry): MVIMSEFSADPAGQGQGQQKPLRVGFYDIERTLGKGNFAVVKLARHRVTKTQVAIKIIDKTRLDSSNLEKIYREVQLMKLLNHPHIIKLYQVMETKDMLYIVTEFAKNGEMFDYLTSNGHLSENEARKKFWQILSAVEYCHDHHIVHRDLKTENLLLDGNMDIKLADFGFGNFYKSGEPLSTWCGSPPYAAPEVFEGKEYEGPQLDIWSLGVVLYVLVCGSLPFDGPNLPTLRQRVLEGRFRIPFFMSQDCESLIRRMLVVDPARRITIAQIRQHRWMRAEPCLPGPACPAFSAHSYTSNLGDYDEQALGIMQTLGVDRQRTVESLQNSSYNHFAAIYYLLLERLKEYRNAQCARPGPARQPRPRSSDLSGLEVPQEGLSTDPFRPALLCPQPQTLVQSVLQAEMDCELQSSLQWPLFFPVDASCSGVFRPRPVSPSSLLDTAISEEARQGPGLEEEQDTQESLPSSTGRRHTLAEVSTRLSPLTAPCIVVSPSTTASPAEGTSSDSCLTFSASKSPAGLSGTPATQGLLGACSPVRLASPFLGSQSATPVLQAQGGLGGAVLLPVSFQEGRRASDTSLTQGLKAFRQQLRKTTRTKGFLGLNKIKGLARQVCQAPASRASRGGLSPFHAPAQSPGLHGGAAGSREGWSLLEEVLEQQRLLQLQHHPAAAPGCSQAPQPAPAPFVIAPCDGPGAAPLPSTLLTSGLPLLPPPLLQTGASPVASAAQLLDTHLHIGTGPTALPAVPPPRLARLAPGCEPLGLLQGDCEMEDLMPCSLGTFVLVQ
Casein kinase I isoform gamma-1 (Homo sapiens), sequence (Q9HCP0 whole entry, looked up, canonical isoform): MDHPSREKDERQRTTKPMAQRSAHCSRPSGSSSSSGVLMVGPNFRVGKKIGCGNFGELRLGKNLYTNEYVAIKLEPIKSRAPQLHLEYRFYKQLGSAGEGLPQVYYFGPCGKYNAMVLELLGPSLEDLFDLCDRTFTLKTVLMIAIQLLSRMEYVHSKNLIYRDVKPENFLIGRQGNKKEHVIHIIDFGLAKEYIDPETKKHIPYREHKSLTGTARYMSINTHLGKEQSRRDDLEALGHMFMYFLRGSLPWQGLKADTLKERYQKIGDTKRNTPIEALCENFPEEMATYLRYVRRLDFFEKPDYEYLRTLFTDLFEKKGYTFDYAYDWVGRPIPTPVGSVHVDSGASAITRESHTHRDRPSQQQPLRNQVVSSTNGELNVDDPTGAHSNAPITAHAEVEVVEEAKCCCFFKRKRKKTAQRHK
Serine/threonine-protein kinase pim-2 (Homo sapiens), sequence (Q9P1W9 whole entry, looked up): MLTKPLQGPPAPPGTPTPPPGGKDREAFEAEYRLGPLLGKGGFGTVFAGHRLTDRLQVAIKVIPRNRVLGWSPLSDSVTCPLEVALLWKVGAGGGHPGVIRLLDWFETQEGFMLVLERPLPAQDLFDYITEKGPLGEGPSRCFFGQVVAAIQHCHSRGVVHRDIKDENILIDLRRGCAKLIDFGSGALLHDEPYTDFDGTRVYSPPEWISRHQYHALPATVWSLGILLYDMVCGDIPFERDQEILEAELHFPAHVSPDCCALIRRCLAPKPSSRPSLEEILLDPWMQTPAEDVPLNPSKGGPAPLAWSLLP
Casein kinase I isoform alpha (Homo sapiens), sequence (P48729 2-337 limits assumed): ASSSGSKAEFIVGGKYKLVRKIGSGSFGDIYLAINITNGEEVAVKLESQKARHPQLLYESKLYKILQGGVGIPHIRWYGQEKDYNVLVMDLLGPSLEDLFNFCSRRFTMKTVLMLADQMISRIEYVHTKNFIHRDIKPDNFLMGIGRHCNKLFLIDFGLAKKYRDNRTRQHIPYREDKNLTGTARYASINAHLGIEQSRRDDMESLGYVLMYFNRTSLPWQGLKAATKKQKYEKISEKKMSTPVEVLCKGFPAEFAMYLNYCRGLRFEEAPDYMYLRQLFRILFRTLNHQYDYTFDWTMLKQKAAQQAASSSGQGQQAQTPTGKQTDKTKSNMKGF
Serine/threonine-protein kinase SIK2 (Homo sapiens), sequence (Q9H0K1 whole entry, looked up): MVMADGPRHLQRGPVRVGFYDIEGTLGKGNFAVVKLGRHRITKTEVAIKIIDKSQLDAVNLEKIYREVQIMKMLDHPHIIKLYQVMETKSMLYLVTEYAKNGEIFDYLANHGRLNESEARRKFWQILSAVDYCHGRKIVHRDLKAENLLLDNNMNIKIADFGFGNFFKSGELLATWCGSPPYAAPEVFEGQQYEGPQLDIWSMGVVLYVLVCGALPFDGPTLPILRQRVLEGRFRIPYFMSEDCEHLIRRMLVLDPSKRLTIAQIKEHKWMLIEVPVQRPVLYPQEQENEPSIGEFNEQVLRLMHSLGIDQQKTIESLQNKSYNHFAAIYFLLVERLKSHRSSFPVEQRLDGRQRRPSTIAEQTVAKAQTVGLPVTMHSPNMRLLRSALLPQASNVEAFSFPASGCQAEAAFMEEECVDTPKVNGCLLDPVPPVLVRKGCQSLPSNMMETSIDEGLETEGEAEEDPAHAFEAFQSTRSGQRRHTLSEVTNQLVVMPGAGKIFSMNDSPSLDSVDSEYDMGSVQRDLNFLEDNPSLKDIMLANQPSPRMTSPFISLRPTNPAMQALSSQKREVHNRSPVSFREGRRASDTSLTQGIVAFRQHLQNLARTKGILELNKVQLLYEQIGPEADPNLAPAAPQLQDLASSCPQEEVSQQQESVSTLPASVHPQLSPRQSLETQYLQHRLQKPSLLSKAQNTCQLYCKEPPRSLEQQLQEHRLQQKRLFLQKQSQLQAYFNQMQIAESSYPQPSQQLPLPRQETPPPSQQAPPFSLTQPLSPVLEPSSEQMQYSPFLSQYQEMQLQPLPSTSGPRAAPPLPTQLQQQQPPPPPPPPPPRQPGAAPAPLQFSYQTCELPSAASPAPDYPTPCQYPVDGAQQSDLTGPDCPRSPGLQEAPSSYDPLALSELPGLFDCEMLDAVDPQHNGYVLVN

Row | SMILES | inhibition [1] [%] | inhibition [2] [%] | inhibition [3] [%] | inhibition [4] [%] | inhibition [5] [%] | inhibition [6] [%] | inhibition [7] [%] | inhibition [8] [%] | inhibition [9] [%] | inhibition [10] [%] | inhibition [11] [%] | inhibition [12] [%] | inhibition [13] [%] | inhibition [14] [%] | inhibition [15] [%] | inhibition [16] [%] | inhibition [17] [%] | inhibition [18] [%] | inhibition [19] [%] | inhibition [20] [%]
1 | O=C(Nc1ccc(Oc2ccc3[nH]c(NC(=O)c4ccccc4)nc3c2)cc1)Nc1cc(C(F)(F)F)ccc1F | -0.13 | 0.85 | -0.27 | 0.86 | 0.98 | 5.14 | 9.55 | 6.29 | 6.45 | 0.91 | 4.56 | 2.04 | 0.69 | 1.68 | 0.74 | 3.86 | 3.79 | 2.09 | 2.88 | 1.66
2 | CCc1ccc(Oc2nccc(-c3c(-c4ccc(F)cc4)ncn3C3CCNCC3)n2)cc1 | 0.04 | 1.11 | 3.63 | 1.38 | 2 | 5.66 | 14.7 | 3.65 | 19.4 | 4.53 | 4.95 | 3.27 | 5.22 | 1.61 | 2.6 | 6.84 | 36.5 | 3.65 | 14.8 | 3.26
3 | NC(=O)c1cc(-c2ccncc2)cc(-c2ccccc2)c1N | 0.75 | -4.72 | -1.81 | 1.31 | 2.24 | 5.39 | 24 | 7.44 | 14.2 | 3.5 | 9.27 | 3.7 | 5.71 | 2.4 | 1.64 | 4.55 | 7.76 | 4.75 | 5.37 | 3.86
4 | O=C1Nc2ccccc2/C1=C/Nc1ccc(-n2cncn2)cc1 | 2.25 | 1.36 | 4.7 | 1.63 | 4.02 | 5.8 | 9.8 | 3.09 | 11.6 | 6.41 | 17.3 | 4.37 | 7.35 | 3.01 | 5.54 | 3.79 | 10.3 | 4.33 | 7.11 | 3.66
5 | CS(=O)(=O)CCNCc1cc(-c2cc3c(Nc4ccc(OCc5cccc(F)c5)c(Cl)c4)ncnc3s2)cs1 | -0.99 | 0.08 | 2.3 | 2.2 | 1.6 | 7.53 | 7.6 | 7.98 | 0.61 | 5.03 | 4.88 | 4.02 | 4.37 | 2.22 | 2.42 | 6.3 | 8.73 | 3.81 | 4.73 | 3.23
6 | Cc1ccc(C(=O)NC(C)C)cc1-c1ccc(C(=O)NCC2CC2)cc1 | 1.24 | 1.28 | 2.53 | -1.12 | -1.11 | -0.49 | -1.49 | 0.37 | -9.28 | -1.37 | -1.07 | -1.97 | -1.52 | -1.67 | -1.52 | -3.83 | -5.5 | -2.95 | -2.32 | -2.65
